# Test results taken from PubChem BioAssay (NCI).
# Compounds without any hit were thinned out: in the full panel of roughly 83,000, 20% have a hit.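 The test compound was applied at a single concentration to cells in 96-well plates for 48 hours, and percent growth was recorded.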 A number with no mark means an inactive call. Active and inactive are the calls of the source. The calls were made as follows: active = growth percent below 10; inactive = the rest.
# Key:
# Assay in all cases: NCI-60 one-dose screen, 48 h (100 = growth as untreated, 0 = no growth, -100 = all killed)
# Settings in all cases: 10 µM unless noted
# [1] = system: SR leukemia
# [2] = system: RPMI-8226 leukemia
# [3] = system: OVCAR-8 ovarian
# [4] = system: OVCAR-5 ovarian
# [5] = system: OVCAR-4 ovarian
# [6] = system: SK-OV-3 ovarian
# [7] = system: IGROV1 ovarian
# [8] = system: OVCAR-3 ovarian
# [9] = system: HS 578T breast
# [10] = system: NCI/ADR-RES ovarian
# [11] = system: T-47D breast
# [12] = system: MDA-MB-435 melanoma
# [13] = system: MCF7 breast
# [14] = system: HCT-116 colon
# [15] = system: HCC-2998 colon
# [16] = system: KM12 colon
# [17] = system: SW-620 colon
# [18] = system: BT-549 breast
Structure (SMILES),growth [1],growth [2],growth [3],growth [4] [%],growth [5],growth [6],growth [7],growth [8],growth [9],growth [10],growth [11],growth [12],growth [13],growth [14],growth [15],growth [16],growth [17],growth [18]
C[C@@H]1N=C(c2ccc3ccccc3c2)Nc2nc3ccccn3c2C1=O,30.5%,43.8%,54.4%,90.6,74.5%,40.5%,32.1%,16.9%,29.3%,44.5%,41.7%,-24.7% (active),25.2%,18.3%,77%,30.3%,,
COc1cc(C2C(C#N)=C(N)Oc3cc4c(cc32)OCO4)cc2c1OCO2 (stereo unspecified),15.3%,31.4%,35.1%,41.3,42.3%,-5.36% (active),33.3%,-39.7% (active),23%,11.2%,53.7%,,16.6%,11%,14.7%,10.9%,29%,
CCN(CC)c1cc(C)c(Cc2c(OC)ccc3ccccc23)cc1C,85.5%,102%,96.8%,102,96.9%,83.4%,88.6%,106%,81%,103%,,104%,90.9%,86.2%,100%,98.1%,86.1%,105%
COc1ccc(/C=C(\C#N)c2cc(OC)c(OC)c(OC)c2)cc1,12.1%,12.3%,15.6%,38.6,35.4%,-6.74% (active),17.9%,-25.1% (active),36%,2.63% (active),55.7%,,3.63% (active),1.54% (active),21.7%,6.76% (active),29.7%,
CCCCCCCCOC(=O)C(C)OC(=O)OCCOCCOC(=O)OC(C)C(=O)OCCCCCCCC (stereo unspecified),104%,98.7%,105%,81.8,117%,103%,104%,98.6%,102%,101%,,103%,104%,102%,100%,104%,106%,107%
COc1ccc(/C=C/C(=O)CCC(=O)O)cc1OC,98.5%,105%,109%,95.4,99%,91%,108%,109%,105%,111%,,106%,97.1%,104%,125%,103%,105%,109%
CN(C)c1nc(-c2cccs2)n2nc(-c3ccco3)cc2n1,74.1%,73.2%,96%,99.4,74.6%,90.2%,81.1%,101%,99.2%,93.5%,,104%,36.3%,91.4%,93.9%,81.4%,96.7%,94%
COCc1nc(NS(=O)(=O)c2ccc(N)cc2)nc(C)c1Br,89.3%,106%,110%,106,123%,96.9%,103%,112%,112%,104%,,107%,103%,94.3%,97.1%,107%,103%,106%
CCS(=O)(=O)Nc1cccc(Nc2c3cccc(C)c3nc3c(C)cccc23)c1OC,5.24% (active),15.8%,24%,21,83.5%,30.6%,36.2%,47.2%,61.2%,41.7%,,54.9%,11.6%,22.9%,1.62% (active),15.4%,33.2%,15.8%
O=C(N/N=C/c1ccc([N+](=O)[O-])cc1)c1ccccc1Nc1ccnc(C(F)(F)F)c1,99.6%,11.2%,86.8%,75.7,61.1%,84.9%,75.3%,91.5%,-27.6% (active),71.9%,47.2%,,95%,76.8%,,87.1%,-44.6% (active),
COc1ccc(C2c3cccn3-c3ccccc3N2C(C)=O)cc1 (stereo unspecified),74%,85.5%,125%,99.3,126%,101%,74.3%,95.3%,,91.2%,103%,57%,116%,97.8%,90.4%,80.2%,85.5%,95.4%
O=S(=O)(Nc1ccc2ccccc2c1)N1CCCCC1,38.1%,82.4%,68.2%,79.1,85.1%,52%,36.3%,,47.5%,6.41% (active),50.3%,,49%,55%,45.3%,39.7%,41%,47.3%
ClC1=NC(Cl)C(Cl)=N/C1=N\c1ncn[nH]1 (stereo unspecified),-60.4% (active),-8.16% (active),-1.21% (active),85,-70.3% (active),66.3%,-50.2% (active),,123%,91.9%,-38.3% (active),13.8%,5.67% (active),-70.2% (active),53.6%,26.4%,-78.7% (active),91.4%
CC(=O)c1ccc(Br)c([N+](=O)[O-])c1,94.5%,96.6%,107%,119,114%,109%,109%,124%,90.7%,,104%,101%,94.1%,96.9%,109%,107%,120%,99.7%
O=C(c1ccccc1)c1cccc(C(Br)Br)c1,43.8%,84.4%,93.7%,125,95.4%,94%,70.5%,97.5%,94.5%,,88.4%,30.9%,65.6%,65.9%,94%,75.2%,66.3%,99.4%
O=C(CCl)N1c2ccccc2Oc2ccc3ccccc3c21,9.32% (active),-24.7% (active),-35.5% (active),22.4,20.7%,30.7%,-70.2% (active),,-12.6% (active),-11.9% (active),-62.5% (active),-22.4% (active),10.4%,-98.8% (active),103%,17.3%,-81.2% (active),-67.3% (active)
COc1cc(C)c(Cl)cc1C1=NN(c2ccc(S(N)(=O)=O)cc2)C(/C=C/c2ccccc2)C1 (stereo unspecified),66.7%,35.8%,31.7%,104,28.1%,88.8%,45.8%,51.7%,86.8%,,17.5%,62.5%,23.3%,11.5%,74.9%,34.8%,43.9%,107%
CCCCCCCCCCCCNC(=O)N[C@H](C(=O)N[C@H]1/C=C/OCCNC(=O)/C=C/[C@H](C(C)C)NC1=O)C(C)C,29%,60.3%,96%,36.1,50.8%,106%,45.2%,,74.2%,101%,47.6%,28.3%,32.4%,25.5%,90.4%,71.5%,48.1%,-7.12% (active)
CCC1N=C(N)N=C(N)N1c1ccc(Cl)cc1 (stereo unspecified),88.9%,87.5%,74.4%,119,103%,108%,66.6%,104%,97%,,95.7%,,91.3%,61.1%,95.4%,97.4%,72.3%,100%
